Data on 40 compounds can be found in PubChem BioAssay.

Structures are written as SMILES. Activity calls are given as the source filed them.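 The calls were made as follows: active = inhibition above 20% together with a positive visual image hit; inconclusive = visual image hit but inhibition not above 20%; inactive = no visual image hit.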

The assay is described as follows: inhibitors of TNFa-induced NFkB p65 translocation, primary screen, imaging, HUVEC, MLSMR starter and 10KST1 sets (AID 438).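 Also: compound added about 3h40 before a 20 min TNFalpha stimulation.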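 As to inhibition: signal is the nuclear over cytoplasmic p65 intensity ratio per well.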 The settings on record: HUVEC TNFa-induced p65 nuclear translocation; cell count: measured here: nuclei count (cytotoxicity indicator), at 2.08 µM; inhibition: at 2 µM, stronger effect = higher value, 0% TNFa-plus-vehicle, 100% no-TNFa wells.
For the compound `COCCNc1nc(C(C)(C)C)nc2c1nnn2Cc1ccccc1Cl`, the cell count was 419 and the inhibition was 15.8% (inactive).

As for `CNC(=O)CSc1nnc(-c2cc(C)cc(C)c2)o1`, the cell count came out at 669 and the inhibition is -5% (inactive).

On to `CC(C(=O)c1ccccc1)n1cnc2ccccc2c1=O` (stereo not given), for which the cell count stood at 646 and the inhibition is 6.4% (inactive).

As to `COC(=O)COc1ccc(C(=O)OC)cc1`, the cell count came out at 384 and the inhibition is 5% (inactive).

For `CC(C)(C)OC(=O)N1CCN(c2ccc(NC(=O)c3cc4ccccc4oc3=O)cc2)CC1`, the inhibition was 4.4% (inactive) and the cell count turned out to be 409.

`CCOC(=O)C1=C(Cn2cnc3ccccc32)NC(=O)NC1c1cc(C)ccc1C` (stereo not given): the inhibition is -10.3% (inactive) and the cell count amounted to 562.

For the compound `COc1cc(OC)cc(C(=O)NCCN2CCOCC2)c1`, the cell count was determined as 633 and the inhibition was -11.2% (inactive).

As to `CC1=C(C(=O)OCCOC(C)C)C(c2cc3c(cc2Br)OCO3)C2=C(CCCC2=O)N1` (stereo not given), the inhibition was 0.2% (inactive) and the cell count worked out at 446.

Turning to `Cn1c(=O)c2ccccc2n(Cc2ccccc2F)c1=O`, the inhibition was -8.1% (inactive) and the cell count came to 254.

For the compound `COc1ccc(-c2noc(CCC(=O)Nc3nc4ccccc4s3)n2)cc1`, the inhibition is -8.6% (inactive) and the cell count amounted to 540.

For the compound `Cc1cc(C)n(Cc2nc3ccccc3n2C)n1`, the inhibition is 7% (inactive) and the cell count came to 451.

`COC(=O)c1ccccc1NC(=O)C1CCCCC1C(=O)O` (stereo not given): the inhibition is 2.8% (inactive) and the cell count worked out at 266.

For the compound `COc1ccc(OC)c(NC(=O)CCN2CCN(c3ccccc3F)CC2)c1`, the cell count was 529 and the inhibition was 10.1% (inactive).

With `COc1ccc(-c2cn3c(C)c(C(=O)Nc4cc(NC(C)=O)ccc4OC)sc3n2)cc1`, the inhibition is 7.3% (inactive) and the cell count was found to be 693.

Take `COc1ccc(-n2nnc3c(=O)n(C/C=C/c4ccccc4)cnc32)cc1`: the cell count amounted to 585 and the inhibition was -6.7% (inactive).

As for `Cc1ccc(S(=O)(=O)N2CCCC2C(=O)n2nc(C)cc2C)cc1` (stereo not given), the cell count was determined as 432 and the inhibition was -12.3% (inactive).

As to `CCOC(=O)c1cnc(-n2nc(C)cc2C)nc1Nc1ccc(N(C)C)cc1`, the inhibition is -15.5% (inactive) and the cell count is 603.

Turning to `Cc1ccc(S(=O)(=O)N2CCOCC2)cc1C(=O)Nc1ccccn1`, the cell count was 542 and the inhibition was -49% (inactive).

For the compound `COC(=O)c1ccc(CNC(=O)COc2ccccc2Br)o1`, the inhibition was -13.6% (inactive) and the cell count is 712.

Consider `Cc1cc2oc(=O)cc(CN3CCCCC3)c2cc1C(C)C`, for which the cell count came to 366 and the inhibition was -3.9% (inactive).

Regarding `Cc1ccc(N2CC(C(=O)Nc3nnc(C)s3)CC2=O)cc1` (stereo not given), the inhibition was 0% (inactive) and the cell count turned out to be 622.

In the case of `Cc1ccc(-c2[nH]nc3c2C(c2ccc(OC(=O)N4CCOCC4)cc2)C(C#N)=C(N)O3)cc1` (stereo not given), the cell count came out at 742 and the inhibition is 10.8% (inactive).

On to `COc1cccc(NC(=O)COc2ccccc2C(N)=O)c1`, for which the cell count worked out at 221 and the inhibition is -1.2% (inactive).

As for `CCSc1nc(O)c(CC)c(=O)n1C(C)CC` (stereo not given), the inhibition was 2.1% (inactive) and the cell count came out at 304.

`O=C(NCC(=O)N(CCc1ccccc1)C(C(=O)NC1CCCC1)c1cccnc1)c1ccco1` (stereo not given): the cell count amounted to 464 and the inhibition was 6.5% (inactive).

Take `CCCn1cnc2c(c1=O)c1nc3ccccc3nc1n2Cc1ccccc1OC`: the inhibition is -7.5% (inactive) and the cell count turned out to be 499.

For `CCn1nnc(NC(=O)c2cc3ccccc3o2)n1`, the cell count turned out to be 332 and the inhibition is 0.5% (inactive).

For `c1ccc(-c2cn3cccnc3n2)cc1`, the cell count worked out at 746 and the inhibition was -0.7% (inactive).

Turning to `COc1ccccc1-n1cnc(N)c1C(C)=O`, the inhibition was -9.1% (inactive) and the cell count is 675.

In the case of `CCOC(=O)C1CCCN(C(=O)c2ccc3c(=O)n(CCOC)c(=S)[nH]c3c2)C1` (stereo not given), the cell count is 417 and the inhibition was 3.9% (inactive).

For `COc1ccc(C2C(C#N)=C(C)NC3=C2C(=O)CC(C)(C)C3)c(OC)c1` (stereo not given), the inhibition was -8% (inactive) and the cell count turned out to be 252.

With `O=C(CN1C(=O)NC(Cc2ccccc2)C1=O)Nc1ccccc1` (stereo not given), the inhibition is 0% (inactive) and the cell count came to 436.

On to `COC(=O)c1ccccc1NC(=O)Cn1c(-c2nonc2N)nc2ccccc21`, for which the cell count came out at 363 and the inhibition is 5.8% (inactive).

On to `CCCc1cc(=O)n2[nH]c(-c3ccc(Br)cc3)cc2n1`, for which the inhibition is 1.7% (inactive) and the cell count was 320.

`COc1ccc(OC)c(N2Cc3cc(C)c(C)cc3C2)c1`: the inhibition was -3.1% (inactive) and the cell count came to 561.

Take `CC1CCCC(NC(=O)CSc2ncccc2C(=O)O)C1C` (stereo not given): the cell count was 660 and the inhibition was -10% (inactive).

With `O=c1cc(-c2ccccc2)[nH]c2nc3ccccc3n12`, the cell count stood at 302 and the inhibition was -1.2% (inactive).

For `CCN1CCN(S(=O)(=O)c2ccc(S(=O)(=O)N(CC)Cc3ccccc3)cc2)CC1`, the cell count was determined as 579 and the inhibition is -0.8% (inactive).

For `CCOC(=O)C1CCCN(C(=O)c2cc3c(C)nc4ccccc4c3o2)C1` (stereo not given), the cell count stood at 525 and the inhibition is -14.7% (inactive).

Consider `CCCC(=O)Nc1ccc(NC(=O)c2cccs2)cn1`, for which the cell count came to 425 and the inhibition was 6.7% (inactive).

As usually defined, the inhibition is the drop in the measured response relative to a control, in per cent.
